48 compounds from PubChem BioAssay AID1851 (National Center for Advancing Translational Sciences (NCATS), 2009) can be followed below.

Molecules are shown by their SMILES. Among all 16,000 compounds or so, about 5,800 (36%) were called active. Inconclusive results (about 23%) are left out. The call rests on the fitted dose curve; in most records, active means well fitted curve in the direction sought with a large enough effect; inconclusive means small, poorly fitted or top-dose-only effect, or effect the other way; inactive means no such curve, though single readings can be large or run the other way. The list shows a part of the results. Some compounds were tested as several samples or in several runs, with calls that do not always agree.
On the % scale 0 is the no-effect control and ±100 the full control effect.

The target of this assay is Cytochrome P450 2C19 (Homo sapiens) (UniProt P33261). The assay is described as follows: Cytochrome panel assay with activity outcomes. To be noted: recombinant CYP, pro-luciferin dealkylation, luminescence, p450-cyp2c19; series mostly up to 57.1 µM; activity, negative = inhibition: at the top concentration.
Sequence of Cytochrome P450 2C19 (Homo sapiens) (P33261 whole entry, looked up): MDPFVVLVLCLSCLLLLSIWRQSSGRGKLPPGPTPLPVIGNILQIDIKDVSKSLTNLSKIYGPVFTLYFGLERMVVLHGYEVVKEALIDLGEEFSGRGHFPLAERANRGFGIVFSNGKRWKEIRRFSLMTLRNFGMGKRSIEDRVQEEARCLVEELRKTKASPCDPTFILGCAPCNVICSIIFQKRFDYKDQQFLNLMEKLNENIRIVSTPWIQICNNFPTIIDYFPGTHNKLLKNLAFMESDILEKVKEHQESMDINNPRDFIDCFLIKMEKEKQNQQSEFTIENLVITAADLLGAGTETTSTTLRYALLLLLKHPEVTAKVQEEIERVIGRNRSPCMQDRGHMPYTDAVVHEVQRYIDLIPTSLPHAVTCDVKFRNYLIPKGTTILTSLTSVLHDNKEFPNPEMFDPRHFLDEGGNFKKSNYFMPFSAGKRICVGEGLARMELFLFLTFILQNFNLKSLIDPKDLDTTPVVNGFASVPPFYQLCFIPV
In the case of `N#CCCn1c(=O)c(-c2ccccc2)nc2cnc(Oc3cccc(Cl)c3)nc21`, the “activity, negative = inhibition” value is -37.6% (inactive). A word on the AC50: it is the midpoint of the concentration-response curve, whichever way the signal moves. As for `NCCS`, the “activity, negative = inhibition” value was -17% (inactive). Consider `Cn1cc(C(=O)c2cccc(Cl)c2Cl)cc1C(=O)O`, for which the “activity, negative = inhibition” value was -3.12% (inactive). Same read-out and setting: the result for `CC(C)Nc1cc(C(F)(F)F)nc(-c2ccccn2)n1` reads -40.7% (inactive). In the case of `COC(=O)c1cnn(C(=O)c2ccccc2Br)c1N`, the half-maximal activity concentration (AC50) was 8.91 µM (active).

For the compound `Cc1ccc(-n2nc3c(c2NC(=O)c2cccs2)CSC3)cc1`, the concentration at half-maximal activity (AC50) is 7.94 µM (active). The same measure, in the same setting: the value for `Cc1ccc(C2C(=O)N(C3CCCC3)CC(=O)N2CC2COc3ccccc3O2)cc1` (stereo not drawn) was 6.31 µM (active).

With `COc1ccc(Oc2ncc3nc(C)c(=O)n(C)c3n2)cc1`, the “activity, negative = inhibition” value is -36% (inactive).

Turning to `CSc1nsc(SC)c1C(=O)Nc1ccc(C)cc1`, the AC50 was 8.91 µM (active). On to `Cc1ccc(C(=O)Nc2cc(Cl)ccc2OC(=O)c2ccc(C)cc2)cc1`, for which the concentration at half-maximal activity (AC50) is 11.2 µM (active). `COC(=O)CN(c1ccc(OC)cc1)S(=O)(=O)c1c(C)noc1C`: the half-maximal activity concentration (AC50) is 5.01 µM (active). Consider `Cc1ccc2[nH]c3c(N4CCc5ccccc5C4)ncnc3c2c1`, for which the AC50 was 1.58 µM (active). As for `COc1cccc(Cn2c(=O)c(-c3cccs3)nc3cnc(N4CCN(C)CC4)nc32)c1`, the “activity, negative = inhibition” value is -17.6% (inactive).

Turning to `COc1ccc(CNc2ncncc2-c2ccccc2C(F)(F)F)c(OC)c1`, the AC50 is 1.58 µM (active).

In the case of `Cc1cc(C)c(S(=O)(=O)Nc2cccc(C(F)(F)F)c2)c(C)c1`, the concentration at half-maximal activity (AC50) was 3.16 µM (active). For the compound `CCOC(=O)C(=Cc1ccc(-c2ccsc2C(=O)OC)o1)C(=O)OCC`, the concentration at half-maximal activity (AC50) is 2.82 µM (active). On to `Cc1ccccc1-c1ccc2ncnc(N3CCN(C)CC3)c2c1`, for which the “activity, negative = inhibition” value is -43.3% (inactive). In the case of `COC(=O)c1ccc(C2C(Oc3ccccc3)C(=O)N2CCc2ccc(OC)c(OC)c2)cc1` (stereo not drawn), the half-maximal activity concentration (AC50) was 1.58 µM (active). Same read-out and setting: the value for `CSc1nc2ccccc2cc1/C=C(\C#N)c1ccccc1` was 11.2 µM (active); that for `CCOc1ccc(C(=O)Nc2ccccc2N2CCCC2)cc1` was 15.8 µM (active). For the compound `CC1CCCC(C)N1C(=O)C1CC(c2ccc(F)cc2)=NO1` (stereo not drawn), the half-maximal activity concentration (AC50) was 17.8 µM (active). Turning to `CCN(CC)c1ncnc2c1sc1nc(C)cc(C)c12`, the half-maximal activity concentration (AC50) was 14.1 µM (active). With `Cc1cnc(CNc2ncncc2-c2ccc(C(=O)N(C)C)cc2)cn1`, the “activity, negative = inhibition” value was 0.3% (inactive). On to `CCOC(=O)c1cccc(C(=O)OCC)n1`, for which the “activity, negative = inhibition” value is -3.88% (inactive). The same measure, in the same setting: the value for `CCN1C(=O)[C@H]2[C@H]3[C@H](O)[C@H](O)C/C(=N/O[C@@H]4O[C@@H](COC(C)=O)[C@@H](OC(C)=O)[C@@H](OC(C)=O)[C@H]4OC(C)=O)[C@H]3CC[C@@H]2C1=O` was 16.6% [at 11.4 µM] (inactive). Turning to `COc1ccc(NC(=O)CSc2nncn2C)c([N+](=O)[O-])c1`, the AC50 was 31.6 µM (active). For `Nc1[nH]nc2nc3ccccc3nc12`, the half-maximal activity concentration (AC50) was 0.631 µM (active).

Turning to `CN(C)Cc1ccccc1-c1nccc(Nc2ccc(F)cc2)n1`, the “activity, negative = inhibition” value was 28.1% (inactive). The same measure, in the same setting: the result for `COc1cccc([C@H]2Oc3ccc(OC)cc3/C(=N\O[C@@H](C)c3cn([C@H](CO)Cc4ccccc4)nn3)[C@@H]2O)c1` reads -44.2% [at 11.4 µM] (inactive). Still for that read-out and setting: the value for `O=C(N/N=C/c1ccc(F)cc1)c1ccc(Br)cc1` was -28.4% (inactive).

On to `Cc1cccc(C)c1OCC(O)CNC(C)(C)C` (stereo not drawn), for which the “activity, negative = inhibition” value is -19.1% (inactive). The same measure, in the same setting: the result for `CN(C)S(=O)(=O)c1nc(Cl)c2[nH]cnc2n1` reads 24.6% [at 11.4 µM] (inactive). As for `Cc1cc(N2CCN(C)CC2)n2nc(-c3ccc(Cl)cc3)nc2n1`, the activity, negative = inhibition was 4.95% [at 11.4 µM] (inactive). On the same count and under the same terms, the value for `C=CCSC[C@@H]1Nc2cc(Cl)c(S(N)(=O)=O)cc2S(=O)(=O)N1` was 7.79% [at 25.6 µM] (inactive); that for `O=C(O)c1cc(S(=O)(=O)NCC2CCCO2)ccc1Cl` (stereo not drawn) was 8.86% (inactive).

As for `COc1cccc(Cn2c(=O)cnc3cnc(Oc4cccc(Cl)c4)nc32)c1`, the AC50 was 25.1 µM (active).

For `c1ccc2cc(-c3csnn3)ccc2c1`, the AC50 was 3.98 µM (active). Turning to `N=C(N)[C@H](N=Nc1ccccc1)C(N)=O`, the “activity, negative = inhibition” value is -26.2% [at 11.4 µM] (inactive). As for `CCOc1nc(NCCN2CCOCC2)nc(Nc2ccc(C)cc2)n1`, the “activity, negative = inhibition” value was -18.9% (inactive). `O=S(=O)(c1ccccc1)N1CCC2(CCN(c3ncccn3)CC2)CC1`: the “activity, negative = inhibition” value is 32.2% (inactive). The same measure, in the same setting: the result for `Cc1ccc(-c2c(C#N)c(N)n(-c3ccccc3)c(=O)c2C#N)cc1` reads -29.3% (inactive). On the same count and under the same terms, the value for `COCCCNC(=O)C1CC(=O)N(CCc2ccc(OC)c(OC)c2)C1` (stereo not drawn) was -23.4% (inactive). With `Cc1cc(C)nc(NC(=O)/C=C/c2ccc(Cl)cc2Cl)c1`, the concentration at half-maximal activity (AC50) was 15.8 µM (active). Still for that read-out and setting: the result for `Cc1ccc(NC(=O)c2nnn(-c3cc(C)cc(C)c3)c2N)cc1` reads 3.98 µM (active). On to `CC(=O)OC[C@@H]1O[C@@H](O/N=C2/C[C@@H](O)[C@@H](O)[C@@H]3[C@@H]4C(=O)N([C@@H](C)c5ccccc5)C(=O)[C@H]4CC[C@@H]23)[C@H](OC(C)=O)[C@H](OC(C)=O)[C@@H]1OC(C)=O`, for which the “activity, negative = inhibition” value is 23% [at 11.4 µM] (inactive).

In the case of `COc1ccccc1N1CCN(CCN(C(=O)C2CCCCC2)c2ccccn2)CC1`, the “activity, negative = inhibition” value is -20.8% (inactive). `CC(C)=CCNc1ncnc2nc[nH]c12`: the activity, negative = inhibition is 26.8% [at 11.4 µM] (inactive). Consider `O=[N+]([O-])c1ccc(C2CCCC/C2=N\OCc2cccc(F)c2)c([N+](=O)[O-])c1` (stereo not drawn), for which the AC50 was 7.08 µM (active).
